# Hits are enriched below; roughly 1.6% of the tested compounds scored in any of these assays.
# KCNQ2 enhance = potentiators of rat KCNQ2 potassium channel; hit rate 0.54% among 310,000; B-score at 10 µM; O88943; CHO-K1 KCNQ2, FluxOR thallium flux fluorescence; stronger effect = higher value;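 active = fluorescence ratio B-score at least 3 SD of library B-scores, with initial fluorescence B-score within 3 of them, cut at about 5.3 in these data; same plate scores as AID 2156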;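 also: B-score of peak minus minimum over baseline fluorescence ratio after K+ and Tl+ stimulus; positive B-score means potentiation of KCNQ2 with more thallium influx and brighter signal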
# Target sequence (O88943 whole entry, looked up): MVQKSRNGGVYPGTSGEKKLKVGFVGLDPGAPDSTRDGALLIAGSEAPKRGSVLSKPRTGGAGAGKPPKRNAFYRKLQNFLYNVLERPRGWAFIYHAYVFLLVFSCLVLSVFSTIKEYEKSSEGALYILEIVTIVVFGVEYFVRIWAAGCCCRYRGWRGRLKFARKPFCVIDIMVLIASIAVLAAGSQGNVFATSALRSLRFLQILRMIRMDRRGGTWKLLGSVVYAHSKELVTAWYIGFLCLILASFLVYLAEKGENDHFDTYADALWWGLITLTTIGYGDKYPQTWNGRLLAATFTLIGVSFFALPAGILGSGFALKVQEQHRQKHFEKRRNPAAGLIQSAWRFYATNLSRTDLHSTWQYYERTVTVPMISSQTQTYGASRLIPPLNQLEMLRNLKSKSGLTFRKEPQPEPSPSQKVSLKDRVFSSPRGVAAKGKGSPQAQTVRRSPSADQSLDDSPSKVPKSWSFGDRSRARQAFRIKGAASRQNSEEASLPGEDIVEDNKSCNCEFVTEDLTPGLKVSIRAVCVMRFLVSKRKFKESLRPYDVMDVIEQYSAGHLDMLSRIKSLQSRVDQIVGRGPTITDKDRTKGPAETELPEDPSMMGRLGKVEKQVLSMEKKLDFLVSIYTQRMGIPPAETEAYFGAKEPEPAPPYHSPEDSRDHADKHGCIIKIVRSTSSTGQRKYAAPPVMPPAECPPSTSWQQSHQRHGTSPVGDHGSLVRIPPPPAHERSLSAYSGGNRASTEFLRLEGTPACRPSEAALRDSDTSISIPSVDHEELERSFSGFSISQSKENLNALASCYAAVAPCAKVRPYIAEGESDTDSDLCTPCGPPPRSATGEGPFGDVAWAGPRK
# KCNQ2 inh = KCNQ2 (rat) channel inhibition. O88943. CHO-K1 KCNQ2, FluxOR thallium flux, 20 min; stronger effect = lower value. B-score at 10 µM. hit rate 1.1% among 310,000;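 active = fluorescence ratio B-score at most minus 3 library SDs, with starting brightness B-score within 2 library SDs, cut at about -5.5 in these data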
# Starred values were filed as active, the others as inactive; i = inactive; x = no result given.
SMILES,KCNQ2 enhance,KCNQ2 inh
Cc1ccc(-c2cc(C(=O)N(C)Cc3cnn(C)c3C)c3cc(Br)ccc3n2)cc1,x,i
Cc1ccc(NC(=O)COC(=O)COc2cccc3c2OC(C)(C)C3)cc1S(=O)(=O)N1CCOCC1,1.8,i
CCCCN(C)C(=O)c1oc2ccc(S(=O)(=O)N3CCCCCC3)cc2c1C,-5.6,-5.6*
COc1ccc(C(C(=O)NCC2CCCO2)N(C(=O)c2snc(C(N)=O)c2N)c2ccc(C)cc2)cc1OC (stereo not drawn),0.63,i
COc1ccccc1N1CCN(C(=O)CSc2ccccc2)CC1,x,i
Cc1cc2c(cc1C)C(c1ccsc1)CC(=O)N2 (stereo not drawn),0.03,i
Cn1ncc(C#N)c1/N=C/N(Cc1ccccc1)Cc1ccccc1,-5.7,-5.7*
Cc1ccc(S(=O)(=O)N2CCN(CC(=O)NC3CCCc4ccccc43)CC2)c(C)c1 (stereo not drawn),-6.1,-6.1*
O=C(Oc1ccc(Br)cc1C(=S)N1CCOCC1)c1ccc([N+](=O)[O-])cc1[N+](=O)[O-],x,i
CCOC(=O)c1c(N)sc(C(O)(C(F)(F)F)C(F)(F)F)c1-c1ccccc1,-7.2,-7.2*
COc1ccc(/C=C2\C(=O)N(Cc3ccc(F)cc3)CC(=O)N2Cc2ccccc2)cc1,-6.1,-6.1*
COc1ccc(C(CNC(=O)COc2ccc(Cl)c(C)c2)N2CCCCC2)cc1 (stereo not drawn),-5.9,-5.9*
COc1ccc(OCCSc2nnc(CC(=O)Nc3cccc(Cl)c3Cl)n2C)cc1,-8.1,-8.1*
Cc1ccc2c(c1)C1CN(C)CCC1N2CC(=O)N(C)c1ccccc1 (stereo not drawn),5.6*,i
Cc1nn(C)c(C)c1/C=C1/SC(=S)NC1=O,1.2,i
Cc1nc2c(c(=O)n1CCC(C)C)c1nc3ccccc3nc1n2Cc1ccc2c(c1)OCO2,-6.3,-6.3*
COc1ccccc1-c1cc(C(=O)N2CCc3ccccc3C2)c2ccccc2n1,x,i
O=C(c1ccco1)N1CCN(Cc2csc(-c3ccccc3Cl)n2)CC1,x,i
COc1ccc(NC(=O)c2cccc(N3C(=O)NC4CC3(C)Oc3ccccc34)c2)cc1 (stereo not drawn),x,i
COC(=O)Cc1ccc(NC(=S)NCCC(C)C)cc1,x,i
C[C@@H]1CC=C[C@H]2[C@H]1C(=O)N(Cc1ccccc1)[C@H]2c1ccc(C(F)(F)F)cc1,x,i
COc1ccc(/C(N)=N/OC(=O)CCc2ccccc2)cc1OC,x,i
Cc1cccc(OCC(O)Cn2c(N3CCCCC3)nc3c2c(=O)n(C)c(=O)n3C)c1 (stereo not drawn),x,i
NC(=O)/C(=C/c1cccnc1)NC(=O)c1ccccc1,x,i
COc1ccccc1OCC(=O)NCC1CCCN(Cc2cnn(C)c2C)C1 (stereo not drawn),x,i
SMILES,KCNQ2 enhance,KCNQ2 inh
OC1c2cc(Br)ccc2N=C2CCCN21 (stereo not drawn),-7.7,-7.7*
COC(=O)CCC(=O)NC(=S)Nc1ccc(S(=O)(=O)Nc2cc(OC)nc(OC)n2)cc1,-6.4,-6.4*
C/C(=N\Nc1nncc2ccccc12)c1cccc(OC(F)F)c1,x,i
CN(C)c1cccc(C(=O)NC2CCCc3ccccc32)c1 (stereo not drawn),-6.5,-6.5*
O=c1c2c3nc4ccccc4nc3n(/N=C/c3ccco3)c2ncn1CCC1=CCCCC1,-6.6,-6.6*
N#Cc1nc(Cc2cccc3ccccc23)oc1NCCCn1ccnc1,0.19,i
COc1ccc(OC)c(NC(=O)c2[nH]c(C)c(C(C)=O)c2C)c1,0.07,i
Cc1cccn2c(/C=N/OCc3cccc(F)c3)c(-c3ccc(Cl)cc3)nc12,x,i
Cc1cc(N2CCCC2)ccc1NC(=O)CN1C(=O)NC2(CCCCC2)C1=O,x,i
O=C(COc1cccc2ccccc12)N1c2ccccc2CCc2ccccc21,-7.2,-7.2*
Cc1cc(NCc2ccccc2)nc2ccccc12,2,i
COc1cccc(CCNS(=O)(=O)CCNC(=O)c2cccc(OC)c2)c1,0.53,i
CCN(CC)C(=O)/C(=C\c1ccc(Br)cc1)NC(=O)c1ccccc1OC,-7.2,-7.2*
COc1ccc(-c2nc(CS(=O)(=O)CC(=O)NCc3cccc(OC)c3OC)c(C)o2)cc1,x,i
O=C(O)c1ccc(N=Nc2c(-c3ccccc3)[nH]oc2=O)cc1,0.39,i
O=C1CCCN1CCCN1CC(C(=O)N(CCO)Cc2ccccc2)CCC1=O (stereo not drawn),x,i
Cc1ccc(N(C(=O)Cc2cccs2)C(C(=O)NC2CCCCC2)c2ccccn2)cc1C (stereo not drawn),-6.2,-6.2*
COc1ccc(/C=C(/C(=O)Nc2ccccc2C(=O)N2CCCC2)c2ccccc2)cc1,-6.6,-6.6*
O=C(CSc1nnnn1-c1ccc(F)cc1)NCc1cccs1,x,i
Clc1ccc(CONc2ncnc3nonc23)c(Cl)c1,6.9*,i
CC(C)C[C@H](NC(=O)N1CCn2c1nc1ccccc12)C(=O)NCCc1ccccc1,x,i
CCOC(=O)CCSc1nc(C)cc(C(F)(F)F)c1C#N,-5.7,-5.7*
Cc1ccc2cc(/C=C(\C#N)C(N)=O)c(N3CCCCC3)nc2c1,x,i
CCOc1ccc(NC(=O)CN(C)C(=O)c2ccc(OCC3CCCO3)cc2)cc1OCC (stereo not drawn),x,i
CCOc1[nH]n(-c2ccccc2)c(=O)c1C=Nc1ccc(OC)cc1,0.02,i
SMILES,KCNQ2 enhance,KCNQ2 inh
CCc1cc(C(=O)OC)c(NC(=O)C2CC(=O)NN2Cc2ccccc2)s1 (stereo not drawn),-5.9,-5.9*
CCCCNC(=O)C(c1ccc(OCC(=O)OC)c(C(=O)OC)c1)N(CCc1c[nH]c2ccccc12)C(=O)CCCCCN1C(=O)NC(c2ccc(-c3ccccc3)cc2)C(C(=O)OCc2ccccc2)=C1C (stereo not drawn),0.38,i
COC(=O)c1ccc(C(=O)OC)c(N)c1,-5.7,-5.7*
CC12CCC(=O)N1C(C(=O)NCCc1ccccc1)CS2 (stereo not drawn),x,i
C/C=C/c1ccc(OCC(=O)N(CCOC)c2c(N)n(CCCC)c(=O)[nH]c2=O)c(OC)c1,x,i
CCCCCCCCCOC(=O)C(CC(=O)O)N1CCOCC1 (stereo not drawn),x,i
COc1cc(/C=C2\C(=O)ON=C2c2ccccc2)cc(Cl)c1O,2.9,i
Cc1cccn2c(/C=N/OCc3ccc(F)cc3)c(-c3ccc(Cl)cc3)nc12,-6.6,-6.6*
COC(=O)c1ccccc1NC(=O)c1cc2sccc2n1C,-6.1,-6.1*
Cc1ccc(N(Cc2ccco2)C(=O)c2ccc(N3CCCCC3)c([N+](=O)[O-])c2)cc1,-7.1,-7.1*
Cc1nn(C(C)C(=O)NCCCN(Cc2ccccc2)C(C)C)c(=O)c2c1sc1ccccc12 (stereo not drawn),0.8,i
CCc1ccc(N(CC(=O)NCCc2ccccc2)C(=O)CCC(=O)Nc2ccccn2)cc1,0.61,i
O=C(NCC1CCCC(CNC(=O)Nc2ccc(Cl)cn2)C1)Nc1ccc(Cl)cn1 (stereo not drawn),x,i
CC(=O)C1=C(O)C(=O)N(c2ccc(Br)cc2)C1c1cccc([N+](=O)[O-])c1 (stereo not drawn),0.16,i
Cc1ccc(C)c2c1N(Cc1ccccc1)C(=O)C21OCCO1,1.5,i
O=C(NC(=S)Nc1nc(-c2ccc(Br)cc2)cs1)c1ccco1,5.1,i
COC(=O)CNC(c1ccccc1)c1cc(C)ccc1NC(=O)CNC(=O)OCc1ccccc1 (stereo not drawn),-5.8,-5.8*
C=CCN(C(=O)CNC(=O)c1ccco1)C(C(=O)NC1CCCC1)c1ccc(OC)cc1 (stereo not drawn),0.41,i
CC(C)Cc1ccccc1O,0.73,i

# Assay outcomes (PubChem)
